# In the library only some 6.6% were active in any assay of this set; here they are far more common.
# MCF10A rerep: DNA re-replication induction in MCF 10a cells | MCF 10A DNA re-replication, Hoechst nuclear intensity, 48 h | Potency, µM (series often up to 46.1 µM), for inactives: at the top dose activity, positive = re-replication, actives largely listed as activators | 350,000 compounds, 2.9% hits | AID 624296; further: % of control where 0% means no effect; nearly all actives have a fitted effect of over 50% in size
# KB-V1 MDR tox: kills drug-selected multidrug resistant KB-V1 cells; 400,000 compounds, 3.4% hits; Potency, µM (titrated, usually from 46.1 µM), most hits filed as cytotoxic; KB-V1 MDR cells viability, CellTiter-Glo, 72 h; further: on the % scale 0 is the no-effect control and ±100 the full control effect; nearly all actives have a fitted effect of over 60% in size
#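 KB-V1, DMEM (no phenol red) + 10% FBS; cpd pin-transferred, titration series; 72 h, 37 degrees C; CellTiter-Glo, luminescence. Data normalized, curve-fit.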
# RGS4 inhibitor: blocks human RGS4-accelerated GTP hydrolysis. P49798. Transcreener GDP fluorescence polarization, RGS4-accelerated GTP hydrolysis. Potency, µM (titrated, usually from 114 µM), inactives show top-dose activity change, negative = inhibition, hits mostly inhibitors. 390,000 compounds, 0.039% hits; further: on the % scale 0 is the no-effect control and ±100 the full control effect; nearly all actives have a fitted effect of over 75% in size
# Target sequence (P49798 whole entry, looked up): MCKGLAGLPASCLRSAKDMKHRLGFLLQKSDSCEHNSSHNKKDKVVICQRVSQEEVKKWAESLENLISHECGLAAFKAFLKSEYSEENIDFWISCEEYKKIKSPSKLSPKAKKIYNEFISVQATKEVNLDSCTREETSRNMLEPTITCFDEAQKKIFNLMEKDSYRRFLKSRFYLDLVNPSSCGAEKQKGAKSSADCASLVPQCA
#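 MLSMR compounds (23 nl, pin-transferred) preincubated 10 min at room temperature with a 500nM (2x) first reagent, then RGS4 at 900nM (2x) plus Transcreener GDP mix added; fluorescence polarization (620/688 nm) read before and after 90 min at 30 °C.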
# KB-3-1 cytotox: kills parental KB-3-1 adenocarcinoma cells. KB-3-1 viability, CellTiter-Glo ATP luminescence, 72 h. Potency, µM (titrated, usually from 46.1 µM), most hits filed as cytotoxic. 400,000 compounds, 1.4% hits; further: on the % scale 0 is the no-effect control and ±100 the full control effect; nearly all actives have a fitted effect of over 60% in size
#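 KB-3-1 cells, DMEM (no phenol red) + 10% FBS; compound by pin transfer, 72 h, 37 °C. Readout: CellTiter-Glo luminescence after 10 min. Data normalized, curve-fitted.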
# TSG101-PTAP inh: blocks PTAP/TSG101 interaction to inhibit HIV-1 budding | Potency, µM (highest dose often 115 µM), inactives show at the highest dose activity change, negative = inhibition, usual class: inhibitors | Q99816 | AID 493005 | 340,000 tested, under 10 active | Fluorescence polarization, FITC-PTAP peptide / Tsg101 binding; active means well fitted inhibition curve with a large enough effect in the main read-out, with a control signal flat, not every such curve was filed as active; inconclusive means small, poorly fitted or top-dose-only effect, or effect the other way, or a change in a side signal; inactive means no such curve, though single readings can be large or run the other way; further: % of control where 0% means no effect
#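 Fluorescence polarization binding of Tsg101 binding domain (10 uM final) to FITC-labeled PTAP peptide (50 nM final) in HEPES pH 7.5 buffer with NaCl, Tween 20, EDTA, TCEP. Compounds added before peptide; binding 20 min at RT.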
# SW480 rereplic: inducers of DNA re-replication in SW480 colon cancer cells | SW480 DNA re-replication, Hoechst DNA content imaging, 48 h | Potency, µM (series often up to 46.1 µM), inactives show at the highest dose re-replication activation, usual class: activators | 340,000 compounds, 1.8% hits | AID 624297; further: % of control where 0% means no effect; nearly all actives have a fitted effect of over 55% in size
#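 Quantitative HTS format with DMSO vehicle controls; 48 hr drug incubation at 37 C, then 40 min Hoechst staining and scanning imager measurement at 405 nm excitation.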
# Active calls of the source: *; i = inactive; ? = inconclusive; nt = no result shown; [ ] = another dose, or the depositor's remark. Unless noted, the call rests on the fitted dose curve; in most records, active means well fitted curve in the direction sought with a large enough effect; inconclusive means small, poorly fitted or top-dose-only effect, or another doubt; inactive means no such curve, though single readings can be large; an effect the other way counts as inactive or inconclusive. Potency means the concentration at half of the fitted maximal effect.
SMILES,MCF10A rerep,KB-V1 MDR tox,RGS4 inhibitor,KB-3-1 cytotox,TSG101-PTAP inh,SW480 rereplic
CCC(=O)Nc1cc(-c2nn(C)c(=O)c3ccccc23)ccc1OC,3%,12µM*,-11%,i,-9%,-5%
COc1cc(/C=C2/SC(=NCc3ccccc3)N(Cc3ccccc3)C2=O)ccc1O,5.8µM*,?,1%,i,-9%,5%
CC(Sc1nnnn1-c1ccccc1)C(=O)Nc1ccc(Cl)cn1 (stereo unspecified),?,18µM*,-13%,i,-5%,-2%
Cc1ccc(NC(=O)Nc2ccc3c(c2)OCO3)nc1,?,i,-8%,i,-9%,?
Cc1cccc(Cn2nnc3c2C(=O)c2ccccc2C3=O)c1,14%,6.3µM*,-9%,?,-5%,?
COc1ccc(CC(=O)Nc2cccc(SC)c2)cc1OC,-1%,15µM*,-8%,?,-2%,-3%
Fc1cccc(C[n+]2csc3ccccc32)c1,-2%,i,?,i,-2%,-8%
COc1cc(C2NC(=O)N(C)C3=C2C(=O)N(c2ccccc2)C3)ccc1O (stereo unspecified),nt,i,-3%,i,nt,nt
COc1cc(CCC(=O)Nc2nnc(C)s2)cc(OC)c1OC,10µM*,?,-5%,?,-2%,6.5µM*
COc1cc(NC(=O)C2CCN(S(=O)(=O)c3c(C)noc3/C=C/c3c(C)cc(C)cc3C)CC2)cc(OC)c1,nt,nt,-21%,nt,nt,nt
COc1ccc(-c2cnc3c(NC=O)cc(-c4cc(OC)c(OC)c(OC)c4)cn23)cc1OC,nt,23µM*,nt,?,nt,nt
CCCOc1ccc(-c2nc(C#N)c(N3CCc4ccccc4C3)o2)cc1,17%,16µM*,24%,i,-10%,-1%
CCc1cc(C(=O)Nc2cc(S(=O)(=O)N3CCCCC3)ccc2N2CCN(C)CC2)sc1C,nt,i,nt,23µM*,nt,nt
O=C(CCn1nnc2ccccc21)Nc1nnc(Cc2ccccc2)s1,8%,16µM*,-46%,i,0%,-4%
O=C(Nc1ccc(S(=O)(=O)N2CCCCC2)cc1)c1ccc(CN2CCOCC2)cc1,?,2.1µM*,19%,7.3µM*,-13%,-4%
COc1ccc(Nc2nc(NC(C)(C)C)nc(N3CCCC3)n2)c(OC)c1,?,18µM*,1%,i,-7%,?
CCOC(=O)N/N=C/c1ccc(N(CC)CC)cc1O,23µM*,?,1%,21µM*,-8%,16µM*
Oc1[nH]c2c(Cl)cc(Cl)cc2c1N=NC(=S)NCC1CCCO1 (stereo unspecified),17%,?,-19%,5.8µM*,0%,3%
CCOc1ccc(N2CC(O)=C(c3nc4ccccc4c(=O)[nH]3)C2=N)cc1,-11%,i,16%,i,-4%,-3%
O=C(Nc1ccc(Oc2ccccc2)cc1)C1CCCO1 (stereo unspecified),7.3µM*,i,-8%,i,-1%,?
C=CCn1c(COc2ccc(F)cc2)nnc1SCC(=O)c1c[nH]c2c(CC)cccc12,6%,13µM*,14%,i,-12%,1%
COC(=O)c1ccc(NC(=O)c2c(NCc3ccc(OC)c(OC)c3)sc3c2CCCC3)cc1,nt,?,-39%,i,nt,nt
CC1=C(C(=O)Nc2ccccc2)C(c2ccccc2C)n2nc(SCC(=O)c3ccc(C)cc3)nc2N1 (stereo unspecified),nt,i,23%,i,nt,nt
C=CCOc1cccc(/C=C2\C(=O)N(Cc3ccc(C)cc3)C(C)=C2C(=O)OC)c1,16µM*,i,-19%,?,6%,?
O=C(NCc1ccccc1)c1ccc(NC(=O)c2nsc3ccccc23)cc1,nt,i,-12%,i,nt,nt
CC(=O)Oc1ccc(C23c4ccccc4C2(OC(C)=O)c2cc(OC(C)=O)ccc23)cc1 (stereo unspecified),5.2µM*,?,-5%,?,0%,18µM*
CCCn1nc(NC(=O)c2cccs2)c2cc3cccc(C)c3nc21,21µM*,i,14%,i,-1%,?
